Compound activity deposited in PubChem BioAssay by National Center for Advancing Translational Sciences (NCATS).
Only a selection was taken, and hits are over-represented in it overall.
Pf Dd2 inh: qHTS Primary assay for Inhibitors of Plasmodium falciparum Dd2 growth in vitro. 120,000 tested, 4.3% active. P. falciparum Dd2 growth, SYBR Green, 72 h. Potency, µM (doses to about 28.9 µM), actives largely listed as inhibitors; active means well fitted inhibition curve with a large enough effect; further: nearly all actives have a fitted effect of over 65% in size
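Infected erythrocytes (Dd2, 0.3% parasitemia, 2.5% hematocrit final) are added to compound in RPMI-1640/Albumax II medium, grown 72 h at 37C in low oxygen, then lysed with saponin/Triton-X containing SYBR Green and read by fluorescence.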
A number is an active result; i = inactive; [ ] = dose if it differs, or a comment.

SMILES | Pf Dd2 inh
OC1CN(Cc2ccccc2)CCN(Cc2ccc3[nH]ccc3c2)C1 (stereo unspecified) | i
CCc1noc([C@@H]2CC(F)(F)CN2C(=O)CCc2c(C)noc2C)n1 | i
CN1CCN(c2ccc(-c3cn(C)c(=O)n4cc(CNc5ccccc5)nc34)cn2)CC1 | i
CC1=C[C@@H](CNC(=O)NC(C)C)[C@H](C(C)C)C[C@H]1CC(=O)NCc1ccccn1 | i
Cn1ccc(C(=O)N2CC(COc3ccccc3)C3(C2)CN(c2ccccc2)C3)n1 (stereo unspecified) | i
Cc1nc(-c2cccs2)cc([C@H]2CN3CC[C@H]2C[C@@H]3CO)n1 | 11µM
COc1cc2c(cc1OCc1ccccc1)N(C(=O)Cc1ccc3c(c1)OCO3)CC21CCN(C)CC1 | i
COc1cccc(CN2C[C@@H](COCC3CC3)[C@H](c3ccncc3)C2)n1 | 11µM
Cc1ccc(C(C)NC(=O)CN2C(=O)NC3(CCCCC3)C2=O)cc1 (stereo unspecified) | i
COc1cc(NC(=O)c2oc3c(c2C)-c2nn(Cc4cccc(Cl)c4)cc2CC3)cc(OC)c1 | i
CCCN(CCC)CCCNC(=O)c1cc2c(-c3ccc(Cl)cc3)nn(C)c2s1 | 8.9µM
O=C(c1ccc(Cn2ccnc2)o1)N1CCC2(CC1)NCCc1c2[nH]c2ccccc12 | 13µM
CCN(CC)S(=O)(=O)NC1CCCN(CCCc2ccccc2)C1 (stereo unspecified) | i
COCC(=O)NC[C@H]1CCN(Cc2ccc(C)s2)C[C@H]1N(C)C | i
Cc1ccc(NC(=O)C(=O)NCC(c2ccc3c(c2)OCO3)N2CCN(c3ccccc3)CC2)cc1 (stereo unspecified) | i
CN(Cc1ccc(-c2ccccc2)cc1)Cc1cccc(OC(F)(F)F)c1 | i
COc1ccc(NC(=O)c2oc3c(c2C)-c2nn(Cc4c(F)cccc4Cl)cc2CC3)c(OC)c1 | i
Cc1nnc2n1CCC(NC(=O)c1cnco1)CC2 (stereo unspecified) | i
CC1=NOC2(CCN(Cc3ccccc3)CC2)C1 | i
Cc1ccccc1-c1nccn2c(C3CN(Cc4ccccc4O)C3)ncc12 | 0.355µM
CC[C@H]1CN2CC[C@H]1C[C@@H]2CN(Cc1ccc(SC)cc1)Cc1ccc(SC)cc1 | 3.5µM
Fc1cccc(CN2CCNc3cc(Nc4ccccc4)ncc3C2)c1 | i
Cc1nc([C@@H]2CN(S(=O)(=O)C(C)C)C[C@H]2C(N)=O)n[nH]1 | i
CCN(Cc1ccc(C)o1)C(=O)c1cccc(CCC(C)(C)O)c1 | i
COc1ccc(OC)c(CNC(=O)C2CCCCC(=O)N2)c1 (stereo unspecified) | i
SMILES | Pf Dd2 inh
COc1ccc(C(=O)N2[C@H]3CC[C@@H]2c2cnc(-c4ccc(F)cc4)nc2C3)cc1F | i
COc1ccccc1CC(=O)N1CCCc2ncc(C(=O)Nc3ccc(OC)c(OC)c3)cc21 | i
COc1ccc(-c2cc(=O)oc3c4c(ccc23)OCN(Cc2ccccc2)C4)cc1 | 0.89µM
CC(C)c1ccc(C(=O)N2CCC(Cc3nc(-c4ccc(F)cc4)no3)CC2)cc1 | i
CN(c1ccccc1)c1ccc2nnc(-c3cc(C(=O)NC4CCOCC4)ccn3)n2n1 | i
CC(C)N1CC[C@H](c2nc3ccc(C#N)cc3[nH]2)C1 | i
CCOC(=O)c1ccc(NC(=O)c2cc3c([nH]c2=O)CC(c2ccccc2)CC3=O)cc1 (stereo unspecified) | i
Cc1cnc(-c2ccccc2)n1C1CCN(S(C)(=O)=O)CC1 | i
CC1CCCCN1Cc1c(O)ccc2c(=O)c(-c3ccccc3)coc12 (stereo unspecified) | 10µM
COc1ccc(C2CC(=O)c3c([nH]c(C(=O)OCc4ccccc4)c3C)C2)cc1 (stereo unspecified) | i
COCCNC(=O)c1ccc(-c2ncc3cnc(-c4cccc(F)c4)cn23)cc1 | i
COCCn1c(C)cc(C(=O)N2[C@H]3CC[C@@H]2c2cnc(-c4ccc(F)cc4)nc2C3)c1C | 11µM
CN1CCN(c2nc3c(c(=O)[nH]2)CCN(Cc2ccccc2Br)CC3)CC1 | i[5.79 µM]
O=C(NC1CC1)c1cc(C2CC2)nc2onc(C3CCNCC3)c12 | i
CCS(=O)(=O)N1CCCOCCNC(=O)[C@@H]2CCC[C@@H]21 | i
COc1ccccc1CC(=O)N1CCCc2ncc(C(=O)NCCOc3ccccc3)cc21 | i
CCOc1ccc(NC(=O)Cn2nc(Cc3cccnc3)c3ccccc3c2=O)cc1 | i
O=c1cc(-c2ccccc2)c2ccc3c(c2o1)CN(Cc1ccccc1)CO3 | 1µM
CCOCC(=O)N1CCC(N2CC3CC(C2)[C@H]2CCCC(=O)N2C3)CC1 (stereo partly specified) | i
CCOC(=O)c1cccc(NC(=O)C2CCCN(S(=O)(=O)c3cc(Br)cc4c3N(C(=O)CC)CC4)C2)c1 (stereo unspecified) | i
CC[C@H]1CN2CC[C@H]1C[C@@H]2CNC(=O)c1ccc2ccccc2c1 | i
CCc1ccc(NC(=O)CSc2nc3ccccc3nc2Cc2ccc(C)cc2)cc1 | i
Cc1ccccc1C(=O)N1CCC2(CCN(Cc3cnc[nH]3)CC2)C(CO)C1 (stereo unspecified) | i
COCc1nc(C2CCCN(C(=O)C3CCC3)C2)no1 (stereo unspecified) | i
CCOC1CCOC2(CCN(C(=O)c3ccoc3)CC2)C1 (stereo unspecified) | i
SMILES | Pf Dd2 inh
O=C(CN1CCOCC1)N1CC2CC(C1)[C@H]1CCCC(=O)N1C2 (stereo partly specified) | i
COCC(=O)N1CCC(O)(c2ccccc2)[C@H](N2CCCC2)C1 (stereo partly specified) | i[5.79 µM]
O=C(Nc1cccn2nc(C3CCC3)nc12)c1ccc(F)cc1 | i
COc1ccc2[nH]c3c(c2c1)CCNC31CCN(C(=O)c2sc(C)nc2C)CC1 | i
O=C(N[C@H]1CO[C@H]2[C@@H]1OC[C@H]2OCc1ccccc1)c1ccc(C(F)(F)F)cc1 | i
CC(C)(C)C(=O)N1CCC2(CC1)C(=O)N(CC(=O)Nc1cccc(Cl)c1)CN2c1ccccc1 | 4µM
CNc1nc2c(s1)C(c1ccc(Cl)cc1)CC(=O)N2 (stereo unspecified) | i
CC(Oc1ccccc1)C(=O)N1CC(Oc2cccc(-c3nc(-c4ccccc4)no3)c2)C1 (stereo unspecified) | i[5.79 µM]
Cc1ccc(-c2nnc(C3CN(C(=O)CC(C)(C)C)CC34CCOCC4)o2)cc1 (stereo unspecified) | i
CCN(CC)S(=O)(=O)c1ccc2oc(C(=O)Nc3ccc(Br)cc3F)c(C)c2c1 | i
C#CCN(C)C(=O)[C@@H](C)C1CC[C@@]2(C)Cc3sc(NC)nc3[C@@H](C)[C@@H]2[C@H]1O (stereo partly specified) | i
c1cncc(-c2nc(CCNc3ncncn3)cs2)c1 | i
CC1=C[C@@H](CN(C)CCc2ccccn2)[C@H](C(C)C)C[C@H]1Cc1nnc(-c2ccncc2)o1 | 3.5µM
COc1cc2c(cc1OC1CCCC1)NC(=O)C21CCN(c2nc(C)cc(C)n2)CC1 | 11.2µM
